# Measurements: the supplement of paper PMC4466140
# B1: unnamed (peptide)
# chain: APKREAPKPPANTSP
# Molecular target: AgAbp1
# Experiment: SPOT peptide array binding signal intensity (averaged, normalized) (arbitrary units (background-subtracted, floor 0; scale differs between SH3 domains)); higher = stronger binding of the SH3 domain to the peptide
# Method in brief: (§1)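 Binding signal refers to normalized, background-subtracted spot intensity averaged over replicates, expressed in arbitrary units that differ between domains. GST-fused SH3 domains from four yeast species were incubated at 10 μg/ml overnight at 4°C on cellulose membranes of synthetic 15-mer peptides with cysteines replaced by serines. Bound protein was detected with anti-GST antibody, an HRP anti-mouse secondary and luminol, and quantified with Genespotter.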
row,Binder,SPOT peptide array binding signal intensity
1,B1,1

# Molecular target: AgBbc1
# Experiment: as above
# Method in brief: as §1
row,Binder,SPOT peptide array binding signal intensity
1,B1,112

# Molecular target: AgBem1-D1
# Experiment: as above
# Method in brief: as §1
row,Binder,SPOT peptide array binding signal intensity
1,B1,34

# Molecular target: AgBzz1-D1
# Experiment: as above
# Method in brief: as §1
row,Binder,SPOT peptide array binding signal intensity
1,B1,178

# Molecular target: AgBzz1-D2
# Experiment: as above
# Method in brief: as §1
row,Binder,SPOT peptide array binding signal intensity
1,B1,2.5

# Molecular target: AgCyk3
# Experiment: as above
# Method in brief: as §1
row,Binder,SPOT peptide array binding signal intensity
1,B1,≤ 0

# Molecular target: AgFus1
# Experiment: as above
# Method in brief: as §1
row,Binder,SPOT peptide array binding signal intensity
1,B1,≤ 0

# Molecular target: AgHof1
# Experiment: as above
# Method in brief: as §1
row,Binder,SPOT peptide array binding signal intensity
1,B1,6

# Molecular target: AgHse1
# Experiment: as above
# Method in brief: as §1
row,Binder,SPOT peptide array binding signal intensity
1,B1,≤ 0

# Molecular target: AgLsb1
# Experiment: as above
# Method in brief: as §1
row,Binder,SPOT peptide array binding signal intensity
1,B1,4.5

# Molecular target: AgLsb4
# Experiment: as above
# Method in brief: as §1
row,Binder,SPOT peptide array binding signal intensity
1,B1,≤ 0

# Molecular target: AgMyo5
# Experiment: as above
# Method in brief: as §1
row,Binder,SPOT peptide array binding signal intensity
1,B1,265

# Molecular target: AgNbp2
# Experiment: as above
# Method in brief: as §1
row,Binder,SPOT peptide array binding signal intensity
1,B1,382

# Molecular target: AgRvs167
# Experiment: as above
# Method in brief: as §1
row,Binder,SPOT peptide array binding signal intensity
1,B1,≤ 0

# Molecular target: AgSho1
# Experiment: as above
# Method in brief: as §1
row,Binder,SPOT peptide array binding signal intensity
1,B1,≤ 0

# Molecular target: AgSla1-D1-D2
# Experiment: as above
# Method in brief: as §1
row,Binder,SPOT peptide array binding signal intensity
1,B1,≤ 0

# Molecular target: AgSla1-D3
# Experiment: as above
# Method in brief: as §1
row,Binder,SPOT peptide array binding signal intensity
1,B1,8

# Molecular target: CaAbp1-D1
# Experiment: as above
# Method in brief: as §1
row,Binder,SPOT peptide array binding signal intensity
1,B1,6

# Molecular target: CaAbp1-D2
# Experiment: as above
# Method in brief: as §1
row,Binder,SPOT peptide array binding signal intensity
1,B1,11

# Molecular target: CaBbc1
# Experiment: as above
# Method in brief: as §1
row,Binder,SPOT peptide array binding signal intensity
1,B1,251

# Molecular target: CaBem1-D1
# Experiment: as above
# Method in brief: as §1
row,Binder,SPOT peptide array binding signal intensity
1,B1,14

# Molecular target: CaBzz1-D1
# Experiment: as above
# Method in brief: as §1
row,Binder,SPOT peptide array binding signal intensity
1,B1,2040

# Molecular target: CaBzz1-D2
# Experiment: as above
# Method in brief: as §1
row,Binder,SPOT peptide array binding signal intensity
1,B1,2090

# Molecular target: CaCyk3
# Experiment: as above
# Method in brief: as §1
row,Binder,SPOT peptide array binding signal intensity
1,B1,≤ 0

# Molecular target: CaFus1
# Experiment: as above
# Method in brief: as §1
row,Binder,SPOT peptide array binding signal intensity
1,B1,18

# Molecular target: CaHof1
# Experiment: as above
# Method in brief: as §1
row,Binder,SPOT peptide array binding signal intensity
1,B1,≤ 0

# Molecular target: CaHse1
# Experiment: as above
# Method in brief: as §1
row,Binder,SPOT peptide array binding signal intensity
1,B1,1.5

# Molecular target: CaLsb1
# Experiment: as above
# Method in brief: as §1
row,Binder,SPOT peptide array binding signal intensity
1,B1,≤ 0

# Molecular target: CaLsb4
# Experiment: as above
# Method in brief: as §1
row,Binder,SPOT peptide array binding signal intensity
1,B1,≤ 0

# Molecular target: CaMyo5
# Experiment: as above
# Method in brief: as §1
row,Binder,SPOT peptide array binding signal intensity
1,B1,1.75

# Molecular target: CaNbp2
# Experiment: as above
# Method in brief: as §1
row,Binder,SPOT peptide array binding signal intensity
1,B1,1520

# Molecular target: CaRvs167
# Experiment: as above
# Method in brief: as §1
row,Binder,SPOT peptide array binding signal intensity
1,B1,0.5

# Molecular target: CaRvs167-3
# Experiment: as above
# Method in brief: as §1
row,Binder,SPOT peptide array binding signal intensity
1,B1,2

# Molecular target: CaSho1
# Experiment: as above
# Method in brief: as §1
row,Binder,SPOT peptide array binding signal intensity
1,B1,≤ 0

# Molecular target: CaSla1-D1-D2
# Experiment: as above
# Method in brief: as §1
row,Binder,SPOT peptide array binding signal intensity
1,B1,106

# Molecular target: CaSla1-D3
# Experiment: as above
# Method in brief: as §1
row,Binder,SPOT peptide array binding signal intensity
1,B1,0.25

# Molecular target: ScAbp1
# Experiment: as above
# Method in brief: as §1
row,Binder,SPOT peptide array binding signal intensity
1,B1,≤ 0

# Molecular target: ScBbc1
# Experiment: as above
# Method in brief: as §1
row,Binder,SPOT peptide array binding signal intensity
1,B1,156

# Molecular target: ScBem1-D1
# Experiment: as above
# Method in brief: as §1
row,Binder,SPOT peptide array binding signal intensity
1,B1,4.5

# Molecular target: ScBzz1-D1
# Experiment: as above
# Method in brief: as §1
row,Binder,SPOT peptide array binding signal intensity
1,B1,348

# Molecular target: ScBzz1-D2
# Experiment: as above
# Method in brief: as §1
row,Binder,SPOT peptide array binding signal intensity
1,B1,5

# Molecular target: ScCyk3
# Experiment: as above
# Method in brief: as §1
row,Binder,SPOT peptide array binding signal intensity
1,B1,≤ 0

# Molecular target: ScFus1
# Experiment: as above
# Method in brief: as §1
row,Binder,SPOT peptide array binding signal intensity
1,B1,≤ 0

# Molecular target: ScHof1
# Experiment: as above
# Method in brief: as §1
row,Binder,SPOT peptide array binding signal intensity
1,B1,≤ 0

# Molecular target: ScHse1
# Experiment: as above
# Method in brief: as §1
row,Binder,SPOT peptide array binding signal intensity
1,B1,≤ 0

# Molecular target: ScLsb1
# Experiment: as above
# Method in brief: as §1
row,Binder,SPOT peptide array binding signal intensity
1,B1,≤ 0

# Molecular target: ScLsb2
# Experiment: as above
# Method in brief: as §1
row,Binder,SPOT peptide array binding signal intensity
1,B1,≤ 0

# Molecular target: ScLsb3
# Experiment: as above
# Method in brief: as §1
row,Binder,SPOT peptide array binding signal intensity
1,B1,4.5

# Molecular target: ScLsb4
# Experiment: as above
# Method in brief: as §1
row,Binder,SPOT peptide array binding signal intensity
1,B1,≤ 0

# Molecular target: ScMyo3
# Experiment: as above
# Method in brief: as §1
row,Binder,SPOT peptide array binding signal intensity
1,B1,616

# Molecular target: ScMyo5
# Experiment: as above
# Method in brief: as §1
row,Binder,SPOT peptide array binding signal intensity
1,B1,414

# Molecular target: ScNbp2
# Experiment: as above
# Method in brief: as §1
row,Binder,SPOT peptide array binding signal intensity
1,B1,1140

# Molecular target: ScPex13
# Experiment: as above
# Method in brief: as §1
row,Binder,SPOT peptide array binding signal intensity
1,B1,47.8

# Molecular target: ScRvs167
# Experiment: as above
# Method in brief: as §1
row,Binder,SPOT peptide array binding signal intensity
1,B1,1

# Molecular target: ScSho1
# Experiment: as above
# Method in brief: as §1
row,Binder,SPOT peptide array binding signal intensity
1,B1,≤ 0

# Molecular target: ScSla1-D1-D2
# Experiment: as above
# Method in brief: as §1
row,Binder,SPOT peptide array binding signal intensity
1,B1,738

# Molecular target: ScSla1-D3
# Experiment: as above
# Method in brief: as §1
row,Binder,SPOT peptide array binding signal intensity
1,B1,16.2

# Molecular target: SpAbp1-D1
# Experiment: as above
# Method in brief: as §1
row,Binder,SPOT peptide array binding signal intensity
1,B1,15

# Molecular target: SpBbc1
# Experiment: as above
# Method in brief: as §1
row,Binder,SPOT peptide array binding signal intensity
1,B1,1

# Molecular target: SpBzz1-D1
# Experiment: as above
# Method in brief: as §1
row,Binder,SPOT peptide array binding signal intensity
1,B1,86

# Molecular target: SpBzz1-D2
# Experiment: as above
# Method in brief: as §1
row,Binder,SPOT peptide array binding signal intensity
1,B1,0.25

# Molecular target: SpCyk3
# Experiment: as above
# Method in brief: as §1
row,Binder,SPOT peptide array binding signal intensity
1,B1,≤ 0

# Molecular target: SpHof1
# Experiment: as above
# Method in brief: as §1
row,Binder,SPOT peptide array binding signal intensity
1,B1,≤ 0

# Molecular target: SpHof1-2
# Experiment: as above
# Method in brief: as §1
row,Binder,SPOT peptide array binding signal intensity
1,B1,≤ 0

# Molecular target: SpHof1-3
# Experiment: as above
# Method in brief: as §1
row,Binder,SPOT peptide array binding signal intensity
1,B1,6.25

# Molecular target: SpHse1
# Experiment: as above
# Method in brief: as §1
row,Binder,SPOT peptide array binding signal intensity
1,B1,3.5

# Molecular target: SpLsb1
# Experiment: as above
# Method in brief: as §1
row,Binder,SPOT peptide array binding signal intensity
1,B1,≤ 0

# Molecular target: SpLsb4
# Experiment: as above
# Method in brief: as §1
row,Binder,SPOT peptide array binding signal intensity
1,B1,≤ 0

# Molecular target: SpMyo1
# Experiment: as above
# Method in brief: as §1
row,Binder,SPOT peptide array binding signal intensity
1,B1,1270

# Molecular target: SpNbp2
# Experiment: as above
# Method in brief: as §1
row,Binder,SPOT peptide array binding signal intensity
1,B1,1

# Molecular target: SpPex13
# Experiment: as above
# Method in brief: as §1
row,Binder,SPOT peptide array binding signal intensity
1,B1,≤ 0

# Molecular target: SpRvs167
# Experiment: as above
# Method in brief: as §1
row,Binder,SPOT peptide array binding signal intensity
1,B1,2.67

# Molecular target: SpSla1-D1-D2
# Experiment: as above
# Method in brief: as §1
row,Binder,SPOT peptide array binding signal intensity
1,B1,≤ 0

# Molecular target: SpSla1-D3
# Experiment: as above
# Method in brief: as §1
row,Binder,SPOT peptide array binding signal intensity
1,B1,0.5
